Where “and” joins values, the source holds several entries; their conditions need not be identical. Equal values may be shown once. Records with an inconclusive call do not appear. A number with no mark means an inactive call. Calls of active or inactive are those of the source. Calls come from the whole dose curve; as a rule, active = well fitted cell-killing curve with a large enough effect in the repeat runs; inconclusive = weak or mixed curves, or effect the other way; inactive = no such curve, though single readings can be large or run the other way.
assay: qHTS assay to identify small molecule antagonists of the progesterone receptor (PR) signaling pathway - cell viability counter screen (AID 1346798); details: PR-UAS-bla HEK293T viability, CellTiter-Glo luminescence, 16 h; series mostly up to 42.5 µM; activity change, negative = cytotoxicity: at the top concentration; note: nearly all actives have a fitted effect of over 50% in size
Text: National Center for Advancing Translational Sciences [NCATS]
NIH Chemical Genomics Center [NCGC]
U.S. Environmental Protection Agency [EPA]
National Institutes of Environmental Health Sciences [NIEHS]
National Toxicology Program [NTP]
U.S. Food and Drug Administration [FDA]
Progesterone receptor (PR), a nuclear hormone receptor, plays an important role in development, metabolic homeostasis and reproduction. It is activated by the steroid hormone progesterone. Endocrine disrupting chemicals (EDCs) and their interactions with steroid hormone receptors like PR causes disruption of normal endocrine function. To identify the compounds that inhibit PR signaling, a PR-UAS-bla GripTite cell line i.e. PR-UAS-bla HEK293T (Invitrogen, Carlsbad, CA, USA) containing a beta-lactamase reporter gene under the control of an UAS response element was used to screen Tox21 10K compound library. The cytotoxicity of the Tox21 compound library against the PR-bla cell line was tested in parallel by measuring the cell viability using CellTiter-Glo assay in the same wells.
Tox21 Assay Protocol Summary:
PR-UAS-bla HEK293T cells were dispensed at 3,000 cells/4 uL of assay medium containing 2% charcoal stripped FBS per well into black wall/clear-bottom 1536-well plates using a Multidrop Combi (ThermoFisher Scientific, Waltham, MA) dispenser. After the assay plates were incubated at a 37C and 5% CO2 for 4 hr, 23 nL of compounds dissolved in DMSO, positive controls or DMSO only was transferred to the assay plate by a Pintool station (Kalypsys, San Diego, CA), followed by addition of 1 uL of R5020 in assay medium using a Flying Reagent Dispenser (FRD, Aurora Discovery, San Diego, CA). The plates were incubated at 37C and 5% CO2 for 16 hr. Then 1 uL of LiveBLAzer B/G FRET substrate was added using a Flying Reagent Dispenser, the plates were incubated at room temperature for 2 hours, and fluorescence intensity was measured by an Envision plate reader (PerkinElmer, Shelton, CT). For cell viability readout that measures cytotoxicity, 4 uL/well of CellTiter-Glo reagent was added into the assay plates using a FRD. After 30 min incubation at room temperature, the luminescence intensity in the plates was measured using a ViewLux (PerkinElmer) plate reader.
% is set by controls: 0 for no effect and ±100 for the full control effect; potency is the fitted concentration of half-maximal effect.

Structure (SMILES)	activity change, negative = cytotoxicity	Potency
O=C(CCCN1CCC(O)(c2cccc(C(F)(F)F)c2)CC1)c1ccc(F)cc1	-18.8%	–
CN1N=C(C(N)=O)CCC1=O	1.22%	–
CO/N=C(/C(=O)N[C@@H]1C(=O)N2C(C(=O)OCOC(=O)C(C)(C)C)=C(C)CS[C@H]12)c1csc(N)n1	4.95%	–
NC(CSCC(=O)O)C(=O)O (stereo not given)	-1.02%	–
CC(NC(CCc1ccccc1)C(=O)O)C(=O)N1C(=O)N(C)CC1C(=O)O (stereo not given)	8.83%	–
C=C(C)CS(=O)(=O)O	1.45% [at 92.4 µM]	–
CCCCOCCOCCOCCCC	-5.45% [at 92.4 µM]	–
FC(F)OC(Cl)C(F)(F)F (stereo not given)	-8.69% [at 92.4 µM]	–
CCCCCCCCCCCCCCCCC	2.17% [at 92.4 µM]	–
CC(=O)Nc1ccc(S(N)(=O)=O)cc1	1.81% [at 92.4 µM]	–
CCO/C([O-])=N/c1c[n+](N2CCOCC2)no1	9.75%	–
O=Cc1cccc([N+](=O)[O-])c1	5.22% [at 92.4 µM]	–
COc1cc(C(=O)N2CCCCCCC2)cc(OC)c1OC	-1.45%	–
CCOC(=O)C(=O)OCC	-7.4% [at 92.4 µM]	–
CCOC(=O)Nc1ccc(NCc2ccc(F)cc2)nc1N	3.25%	–
CCOC(=O)c1cccc(N)c1	6.83%	–
CN1CCCC1	-7.37% [at 92.4 µM]	–
CC(C)=CCCC(C)CC(=O)O (stereo not given)	3.48% [at 92.4 µM]	–
CCc1cccc2c(CCO)c[nH]c12	-19.9%	–
CN(C(=O)c1c(O)c2ccccc2n(C)c1=O)c1ccccc1	11.5%	–

Structure (SMILES)	activity change, negative = cytotoxicity	Potency
COc1c(N2C[C@@H]3CCCN[C@@H]3C2)c(F)cc2c(=O)c(C(=O)O)cn(C3CC3)c12	19.5%	–
CN(C)CCCN1c2ccccc2CCc2ccc(Cl)cc21	–	34.4 µM (active) and 29.8 µM (active)
CCCCC/C=C\CCC=O	-3.33% [at 92.4 µM]	–
N[C@H](C(=O)O)c1ccc(O)cc1	3.27% [at 18.9 µM]	–
Nc1ccc(S(=O)(=O)Nc2ccnn2-c2ccccc2)cc1	-1.46% [at 18.9 µM]	–
CC(=O)OCC(=O)[C@@]1(O)CCC2C3CCC4=CC(=O)CC[C@]4(C)C3[C@@H](O)C[C@@]21C (stereo not given in full)	-0.51%	–
CCOC(C)(C)C	9.88% [at 92.4 µM]	–
CCCCCSCCCCC	0.933% [at 92.4 µM]	–
CCOC(=O)CCC(C)=O	7.58% [at 92.4 µM]	–
CC(C)(O)C#CC(C)(C)O	-16.6% [at 92.4 µM]	–
CC/C=C\CC/C=C/C(OCC)OCC	-0.523% [at 92.4 µM]	–
CCn1nc(C(=O)O)c(=O)c2cc3c(cc21)OCO3	2.35%	–
Brc1c(NC2=NCCN2)ccc2nccnc12	-18.5%	–
O=c1[nH]c(=O)n([C@H]2C[C@H](O)[C@@H](CO)O2)cc1I	-14.4%	–
C=C(C)C(=O)OCCCCCCCC(C)C	11% [at 92.4 µM]	–
CCOC(=O)CC(C)=O	-5.94% [at 92.4 µM]	–
Cc1cccn2c(=O)c(-c3nnn[nH]3)cnc12	-1.22% [at 18.9 µM]	–
C[C@H]1C[C@@H](O)CC(C)(C)C1	1.68% [at 92.4 µM]	–
NS(=O)(=O)c1ccccc1Cl	-0.633% [at 92.4 µM]	–
CC1=CC(C)C(C=O)CC1 (stereo not given)	6.58% [at 92.4 µM]	–

Source: PubChem BioAssay (Tox21)
